This is a sample that favours compounds with a hit; in the whole collection about 4.1% have one here.
NALP1 inh: NALP1 inflammasome inhibitors in reconstituted yeast, colorimetric, S. cerevisiae, triplicate retest; S. cerevisiae NALP1/ASC/caspase-1 growth, X-gal OD620, 72 h; inhibition, % at 10 µM; hit rate 0.61% among 280,000; AID 2071, 2009; in the data active = inhibition mostly above about 24%, no sharp cut-off; inactive = mostly below about 32%
tim10-1 inh: growth inhibitors of tim10-1 mutant yeast, primary screen, luminescence, uHTS; S. cerevisiae tim10-1 ts strain growth, BacTiter-Glo, 24 h; inhibition, % at 20 µM; hit rate 2.2% among 330,000; AID 463190, 2010;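 active = inhibition of at least 40%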;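 also: mutant grown at 25 °C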
TIM10 inh: growth inhibitors of isogenic TIM10 control yeast, primary screen, counter-screen for tim10-1 yeast inhibitor project, luminescence, uHTS | S. cerevisiae TIM10 strain growth, BacTiter-Glo luminescence, 24 h | inhibition, % at 10 µM | hit rate 1.4% among 330,000 | AID 463195, 2010;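 active = inhibition of 40% or more at the single tested concentration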;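 also: wild-type TIM10 isogenic control strain grown at permissive 25 °C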
tim23-1 inh: growth inhibitors of tim23-1 mutant yeast, primary screen, luminescence, uHTS | AID 463212, 2010 | inhibition, % at 20 µM | hit rate 1.3% among 330,000 | S. cerevisiae tim23-1 growth, BacTiter-Glo luminescence, 24 h;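 active = growth inhibition of the mutant yeast at or above 50%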;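 also: temperature-sensitive mutant grown at 25 °C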
NLRP3 yeast inh: NALP3 inflammasome inhibitors in reconstituted yeast, primary screen, luminescence, uHTS | Yeast reconstituted NLRP3/ASC/caspase-1, beta-gal luminescence, 24 h | inhibition, % at 10 µM | hit rate 0.39% among 330,000 | AID 2825, 2010;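 active = inhibition of 50% or more; inactive = inhibition below 50%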
tim10-1 conf: growth inhibitors of tim10-1 mutant yeast, confirmation, single concentration, luminescence, S. cerevisiae | S. cerevisiae tim10-1 ts strain growth, BacTiter-Glo, 24 h | shares compounds with tim10-1 inh | hit rate 56% among 7,400 | AID 463213, 2010 | inhibition, % at 20 µM;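 active = inhibition of yeast growth at or above a set limit in either of two repeat tests at 20 µM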;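 also: tim10-1 mutant grown at permissive 25 °C to find synthetic lethal compounds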
tim10 confirm: growth inhibitors of wild-type TIM10 yeast, confirmation, counter-screen for tim10-1 synthetic lethality project, single concentration, luminescence, S. cerevisiae. shares compounds with TIM10 inh. inhibition, % at 10 µM. hit rate 63% among 4,600. S. cerevisiae tim10 strain growth, BacTiter-Glo luminescence, 24 h;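 active = inhibition of yeast growth at or above a set limit in either of two replicates at 10 µM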; also: this counterscreen used the strain with wild-type TIM10
Of the large screens only hits and unclear results are named; the others gave an inactive call (follow-up assays come after a bar, where shown).

CCOCCn1c(COc2ccc(C)cc2)nc2ccccc21	none
CCN(C1CCS(=O)(=O)C1)S(=O)(=O)c1ccc(Cl)s1 (stereo unspecified)	none (no result: NALP1 inh)
O=C(CSc1nc2c(c(=O)n1-c1ccc(Cl)cc1)SCC2)Nc1ccc2c(c1)OCCO2	none (no result: NALP1 inh)
O=C(NC(=S)Nc1ccccc1N1CCCCC1)c1cccs1	tim10-1 inh 43, TIM10 inh 52 | tim10-1 conf 34 | tim10 confirm 61
CC12CCC(C(=O)N(CC(O)CN3CCN(Cc4ccccc4)CC3)C1=O)C2(C)C (stereo unspecified)	none
Cc1ccc(S(=O)(=O)N2CCN(C(=O)/C=C/c3ccccc3)CC2)cc1C	none (no result: NALP1 inh)
Cc1nc2ccccn2c1C(=O)/C=C/c1ccc(F)cc1	tim10-1 inh 49, TIM10 inh 40 | tim10-1 conf 37 | tim10 confirm 43
Cc1onc(-c2ccccc2Cl)c1C(=O)O/N=C(\N)c1ccccc1	tim10-1 inh 49, TIM10 inh 55 | tim10-1 conf 63 | tim10 confirm 45
CCC1CCCCN1S(=O)(=O)c1ccc(C(=O)N(CCCN(C)C)c2nc3cc4c(cc3s2)OCO4)cc1 (stereo unspecified)	tim10-1 inh 46, TIM10 inh 50 | tim10-1 conf 34 | tim10 confirm 33
Cn1c(SCC(=O)Nc2ccc(C(=O)O)cc2)nc2scc(-c3ccccc3Cl)c2c1=O	none (no result: NALP1 inh)
C/C(=N\NC(=S)NCc1ccccc1)c1cccc(Br)c1	tim10-1 inh 42, TIM10 inh 45 | tim10-1 conf inactive | tim10 confirm inactive
Cc1cccc(C)c1NC(=O)CN1C(=O)S/C(=C\c2cccn2-c2cccc(C(=O)O)c2)C1=O	none
COc1ccc(N(C(=O)c2snc(C(N)=O)c2N)C(CC(C)C)C(=O)NCC2CCCO2)cc1 (stereo unspecified)	none
NC(=O)c1ccc(NC(=O)COC(=O)CC23CC4CC(CC(Br)(C4)C2)C3)cc1	none (no result: NALP1 inh)
CSc1sc(C(=O)NC(=O)NCc2ccncc2)c(C)c1-c1ccon1	none
CCCn1cc(SCC(=O)Nc2ccc3c(c2)OCO3)c2ccccc21	tim10-1 inh 42.5 | tim10-1 conf inactive
Cc1ccc(N2C(=O)CC(Sc3ccccc3C(=O)O)C2=O)cc1C (stereo unspecified)	NALP1 inh 36, tim10-1 inh 42, TIM10 inh 43 | tim10-1 conf 47 | tim10 confirm 40
O=C(C1CC1)N1CCc2cc(S(=O)(=O)N3CCOCC3)ccc21	none
CCCc1ccc(-c2cc(C(=O)N/N=C/c3ccc([N+](=O)[O-])o3)c3ccccc3n2)cc1	tim10-1 inh 44 | tim10-1 conf 49
Cc1nc2ccccc2n1/N=C/c1ccc([N+](=O)[O-])o1	tim10-1 inh 74, TIM10 inh 78 (no result: NALP1 inh) | tim10-1 conf 72 | tim10 confirm 88
COc1ccc(C)cc1NC(=O)COC(=O)c1ccc([N+](=O)[O-])o1	tim10-1 inh 77.8, TIM10 inh 88.4 | tim10-1 conf 73.7 | tim10 confirm inactive
CCOC(=O)c1ccc(NC(=O)CC2C(=O)OCCN2CC)cc1 (stereo unspecified)	tim10-1 inh 68, TIM10 inh 44 | tim10-1 conf 59 | tim10 confirm 58
CC1CCCCN1S(=O)(=O)c1ccc2c(c1)CCN2C(=O)C1CCC1 (stereo unspecified)	tim10-1 inh 41.8, TIM10 inh 44.1 | tim10-1 conf 40.2 | tim10 confirm inactive
CCN(c1ccccc1)S(=O)(=O)c1cccc(C(=O)N(C)CCOc2ccccc2)c1	none (no result: NALP1 inh)
CN(CC(=O)Nc1ccc(Cl)c(C(F)(F)F)c1)C(=O)c1ccc(OCC2CCCO2)cc1 (stereo unspecified)	none (no result: NALP1 inh)
CCOC(=O)c1sc(NC(=O)Cc2c(F)cccc2Cl)nc1C	tim10-1 inh 47, TIM10 inh 44 | tim10-1 conf 43 | tim10 confirm 36
CCOc1ccc(S(=O)(=O)N2CCN(C(=O)CCC(=O)N3CCOCC3)CC2)cc1	none (no result: NALP1 inh)
COc1ccccc1C(c1nnnn1CCc1ccccc1)N1CCCCCC1 (stereo unspecified)	tim10-1 inh 42.5, TIM10 inh 43.4 | tim10-1 conf inactive | tim10 confirm inactive
FC(F)(F)c1cccc(Cc2noc(CN3CCC(c4ccncc4)CC3)n2)c1	tim10-1 inh 44, TIM10 inh 42 | tim10-1 conf 42 | tim10 confirm 43
Fc1cc(F)cc(Nc2nc(Cl)nc(NC3CCCC3)n2)c1	tim10-1 inh 45.3 (no result: NALP1 inh) | tim10-1 conf 19.4
COc1cc(-c2nnc3sc(C4CCCCC4)nn23)cc(OC)c1OC	none (no result: NALP1 inh)
CCC(C)N(C)C1CCN(C(=S)Nc2cccc(SC)c2)CC1 (stereo unspecified)	none
CN(C)c1ccc(CNC(=O)C2CCC(CNc3c(N4CCCCC4)c(=O)c3=O)CC2)cc1 (stereo unspecified)	none (no result: NALP1 inh)
Cc1nn(-c2ccccc2)c(Cl)c1/C=N/O	none
CN(c1ccccc1)S(=O)(=O)c1cccc(C(=O)NCC(=O)Nc2ccc(F)c(F)c2F)c1	none (no result: NALP1 inh)
COC(=O)C1=C(C(=O)OC)C(c2cc(Br)ccc2O)c2sc(=O)[nH]c2S1 (stereo unspecified)	none (no result: tim10-1 inh, TIM10 inh, tim23-1 inh, NLRP3 yeast inh)
COc1ccc(C(=O)Nc2ccccc2C(=O)N2CCOCC2)cc1	none
CC(/C=N/n1c(C2CCCCC2)n[nH]c1=S)=C\c1ccccc1	tim10-1 inh 48, TIM10 inh 49 | tim10-1 conf inactive | tim10 confirm 31
CCC(=O)Nc1cccc(C(=O)/C=C/c2ccc(F)cc2)c1	tim10-1 inh 48, TIM10 inh 47 | tim10-1 conf 43 | tim10 confirm inactive
O=C(O)c1cccc(N2C(=O)c3cccc(Oc4ccc(Cl)cc4)c3C2=O)c1	none
CCc1ccc(S(=O)(=O)NCc2ccc(N3CCN(C)CC3)cc2)cc1	none
Nc1c(-c2ccc3c(c2)OCCO3)oc2ccccc2c1=O	none
Cc1ccc2cc3cc(C(=O)NCCCN4CCc5ccccc5C4)oc3nc2c1	NALP1 inh 46, tim10-1 inh 51, TIM10 inh 64 | tim10-1 conf 35 | tim10 confirm inactive
Cc1nn(Cc2c(F)c(F)c(F)c(F)c2F)c(C)c1NC(=O)c1ccc(COc2ccc(Cl)cc2Cl)o1	tim10-1 inh 48.9 | tim10-1 conf 40.9
CSc1nsc(/C=C/Nc2ccc(F)cc2F)c1C#N	tim10-1 inh 46 | tim10-1 conf 41
CC(OC(=O)C1=COCCO1)C(=O)NC1(C#N)CCCCC1 (stereo unspecified)	none (no result: NALP1 inh)
CCOC(=O)c1cc(-c2ccccc2C)n(CC2CC(c3cccc([N+](=O)[O-])c3)=NO2)n1 (stereo unspecified)	none (no result: NALP1 inh)
CCn1cc(S(=O)(=O)c2ccc(Cl)cc2)c(=O)c2cc(OC)ccc21	none

From PubChem BioAssay
